Source: PubChem BioAssay
A number with no mark means an inactive call. Active and inactive are the calls of the source.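 The calls were made as follows, unless noted: active = mean inhibition above 46.68%, the untreated control wells mean plus 3 SD; inactive = the rest.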

How the values were obtained:
[1] = target: Nuclear receptor coactivator 3 (Homo sapiens) (UniProt Q9Y6Q9); experiment: NCOA3 GAL4-fusion reporter inhibition – cell-based, luminescence, quadruplicate, confirmation (AID 588792;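 active = mean inhibition over 43.08%, the solvent-only control mean plus 3 SD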;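 also: 0% = DMSO treated cells and 100% = gossypol at 36 µM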); conditions: HEK293 GAL4-SRC3 luciferase reporter, at 3.6 µM, active compounds read high
Nuclear receptor coactivator 3 (Homo sapiens), sequence (Q9Y6Q9 whole entry, looked up, the tested form may be a part): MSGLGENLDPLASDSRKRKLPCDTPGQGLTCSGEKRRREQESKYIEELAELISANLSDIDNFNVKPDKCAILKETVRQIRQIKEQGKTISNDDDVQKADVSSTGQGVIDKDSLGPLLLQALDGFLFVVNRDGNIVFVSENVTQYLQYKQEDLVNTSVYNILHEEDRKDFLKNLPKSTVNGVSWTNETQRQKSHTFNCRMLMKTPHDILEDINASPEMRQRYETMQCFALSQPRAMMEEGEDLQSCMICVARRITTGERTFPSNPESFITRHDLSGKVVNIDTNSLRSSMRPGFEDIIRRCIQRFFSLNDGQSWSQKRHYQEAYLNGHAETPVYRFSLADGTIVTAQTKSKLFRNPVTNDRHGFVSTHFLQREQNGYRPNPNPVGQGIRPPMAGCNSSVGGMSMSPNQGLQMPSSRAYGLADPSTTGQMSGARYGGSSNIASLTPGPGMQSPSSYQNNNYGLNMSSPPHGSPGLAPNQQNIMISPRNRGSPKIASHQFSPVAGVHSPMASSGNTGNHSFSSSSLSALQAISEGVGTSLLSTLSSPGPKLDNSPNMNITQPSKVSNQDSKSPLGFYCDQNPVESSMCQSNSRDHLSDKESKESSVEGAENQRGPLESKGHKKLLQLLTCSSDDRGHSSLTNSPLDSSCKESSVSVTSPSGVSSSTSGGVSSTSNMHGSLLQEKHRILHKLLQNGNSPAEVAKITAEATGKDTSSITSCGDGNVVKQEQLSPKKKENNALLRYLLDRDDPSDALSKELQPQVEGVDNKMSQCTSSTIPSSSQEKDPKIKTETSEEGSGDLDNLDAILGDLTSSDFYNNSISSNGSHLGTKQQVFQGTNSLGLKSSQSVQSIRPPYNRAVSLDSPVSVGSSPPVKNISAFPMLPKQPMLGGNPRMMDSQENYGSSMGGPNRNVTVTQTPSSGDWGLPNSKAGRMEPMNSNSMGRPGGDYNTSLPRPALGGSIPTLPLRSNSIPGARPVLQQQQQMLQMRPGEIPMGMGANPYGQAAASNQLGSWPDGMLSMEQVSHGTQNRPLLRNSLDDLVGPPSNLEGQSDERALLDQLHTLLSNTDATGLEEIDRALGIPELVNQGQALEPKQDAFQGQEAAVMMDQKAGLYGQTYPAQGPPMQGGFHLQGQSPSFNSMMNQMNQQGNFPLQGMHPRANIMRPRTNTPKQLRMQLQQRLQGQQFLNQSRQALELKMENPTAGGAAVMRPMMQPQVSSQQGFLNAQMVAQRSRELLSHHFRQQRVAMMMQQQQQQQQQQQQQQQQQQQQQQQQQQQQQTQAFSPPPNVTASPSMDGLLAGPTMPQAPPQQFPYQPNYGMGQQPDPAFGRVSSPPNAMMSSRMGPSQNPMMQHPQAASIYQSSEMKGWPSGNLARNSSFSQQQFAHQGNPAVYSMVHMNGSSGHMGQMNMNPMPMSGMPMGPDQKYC

[2] = tested on: transactivating tegument protein VP16 (Human herpesvirus 1), Gal4-VP16 luciferase reporter; experiment: repression of VP16-driven luciferase reporter – cell-based, luminescence, high throughput, counter-screen for SRC3 inhibitor project (AID 588794; in the data active = inhibition above about 30%); conditions: mammalian cells, at 3.6 µM, active compounds read high
[3] = target: Nuclear receptor coactivator 1 (Homo sapiens) (UniProt Q15788); experiment: NCOA1 GAL4-fusion reporter inhibition – cell-based, luminescence, quadruplicate, confirmation (AID 588820); conditions: HEK293 GAL4-SRC1 luciferase reporter, at 3.6 µM, active compounds read high;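 also: 0% = DMSO wells and 100% = gossypol 36 µM treated wells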
Nuclear receptor coactivator 1 (Homo sapiens), sequence (Q15788 whole entry, looked up, the tested form may be a part): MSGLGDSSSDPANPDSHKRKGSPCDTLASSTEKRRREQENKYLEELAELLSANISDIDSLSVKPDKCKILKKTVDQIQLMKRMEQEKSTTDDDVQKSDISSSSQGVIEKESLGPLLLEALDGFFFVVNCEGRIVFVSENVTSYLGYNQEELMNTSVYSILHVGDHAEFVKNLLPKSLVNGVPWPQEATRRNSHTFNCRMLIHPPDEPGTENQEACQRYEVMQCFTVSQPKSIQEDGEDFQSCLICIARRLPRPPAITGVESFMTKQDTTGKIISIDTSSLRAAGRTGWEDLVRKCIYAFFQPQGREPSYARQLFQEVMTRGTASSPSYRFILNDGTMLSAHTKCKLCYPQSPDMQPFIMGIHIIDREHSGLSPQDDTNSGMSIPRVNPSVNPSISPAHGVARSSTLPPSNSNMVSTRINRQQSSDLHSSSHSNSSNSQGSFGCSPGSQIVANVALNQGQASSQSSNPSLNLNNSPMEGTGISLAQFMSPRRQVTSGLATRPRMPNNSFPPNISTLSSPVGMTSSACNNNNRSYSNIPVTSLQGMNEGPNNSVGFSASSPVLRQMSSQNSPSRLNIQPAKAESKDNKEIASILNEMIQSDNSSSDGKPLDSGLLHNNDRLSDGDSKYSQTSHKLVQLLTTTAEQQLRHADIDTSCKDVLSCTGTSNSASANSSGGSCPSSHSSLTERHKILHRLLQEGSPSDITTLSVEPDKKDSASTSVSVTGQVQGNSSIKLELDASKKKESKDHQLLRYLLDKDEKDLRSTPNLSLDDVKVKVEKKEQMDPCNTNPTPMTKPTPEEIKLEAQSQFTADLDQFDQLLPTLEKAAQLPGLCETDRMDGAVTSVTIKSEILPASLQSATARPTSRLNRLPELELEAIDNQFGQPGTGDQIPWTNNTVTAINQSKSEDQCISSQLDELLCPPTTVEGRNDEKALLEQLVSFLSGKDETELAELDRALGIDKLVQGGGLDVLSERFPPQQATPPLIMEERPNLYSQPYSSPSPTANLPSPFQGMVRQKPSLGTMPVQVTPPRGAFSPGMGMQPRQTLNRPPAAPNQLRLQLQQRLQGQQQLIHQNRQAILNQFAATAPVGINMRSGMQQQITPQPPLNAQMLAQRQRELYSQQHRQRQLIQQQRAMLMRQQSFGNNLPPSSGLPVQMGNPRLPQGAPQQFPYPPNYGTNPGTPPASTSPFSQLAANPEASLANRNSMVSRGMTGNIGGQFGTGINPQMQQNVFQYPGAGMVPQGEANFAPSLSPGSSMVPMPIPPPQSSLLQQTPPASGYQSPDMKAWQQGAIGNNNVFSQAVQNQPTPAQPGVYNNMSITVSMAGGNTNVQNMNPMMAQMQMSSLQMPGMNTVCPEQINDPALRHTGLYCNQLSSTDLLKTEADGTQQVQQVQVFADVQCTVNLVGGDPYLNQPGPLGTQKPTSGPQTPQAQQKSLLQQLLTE

[4] = repression of VP16-driven luciferase reporter – cell-based, luminescence, high throughput, counter-screen for SRC1 inhibitor project (AID 588824; in the data active = inhibition above about 25%); conditions: cell-based VP16 transactivation luciferase luminescence; at 3.6 µM; active compounds read high
[5] = StAR promoter reporter inhibitors, counter-screen for LRH-1 inverse agonist project, cell-based, luminescence, high throughput (AID 651611; in the data active = inhibition above about 28%); conditions: StAR promoter luciferase reporter counterscreen, at 3.6 µM, active compounds read high
[6] = target: Nuclear receptor subfamily 5 group A member 2 (Homo sapiens) (UniProt O00482); experiment: NR5A2 activity suppression in reporter cells – cell-based, luminescence, confirmation (AID 651613; in the data active = inhibition above about 42%;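 also: HEK293T cells co-transfected with LRH-1 and StAR promoter luciferase reporter; 0% = vehicle wells and 100% = parental cells lacking receptor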); conditions: cell-based LRH-1 luciferase reporter, inverse agonism; at 3.6 µM; active compounds read high
Nuclear receptor subfamily 5 group A member 2 (Homo sapiens), sequence (O00482 whole entry, looked up): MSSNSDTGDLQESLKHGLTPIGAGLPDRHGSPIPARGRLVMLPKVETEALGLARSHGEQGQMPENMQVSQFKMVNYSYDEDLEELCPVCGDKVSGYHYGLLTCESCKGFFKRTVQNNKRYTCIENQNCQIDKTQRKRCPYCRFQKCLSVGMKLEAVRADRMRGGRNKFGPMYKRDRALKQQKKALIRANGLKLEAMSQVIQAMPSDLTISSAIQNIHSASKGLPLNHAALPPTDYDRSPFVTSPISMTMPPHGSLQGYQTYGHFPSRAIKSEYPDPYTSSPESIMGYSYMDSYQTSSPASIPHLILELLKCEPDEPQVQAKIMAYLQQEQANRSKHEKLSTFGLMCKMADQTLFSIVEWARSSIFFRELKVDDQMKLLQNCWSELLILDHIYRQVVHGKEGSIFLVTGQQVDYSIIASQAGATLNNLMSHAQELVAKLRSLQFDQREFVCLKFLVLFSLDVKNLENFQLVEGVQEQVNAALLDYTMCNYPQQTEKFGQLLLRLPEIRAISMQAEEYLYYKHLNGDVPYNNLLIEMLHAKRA

[7] = target: Steroidogenic factor 1 (Homo sapiens) (UniProt Q13285); experiment: inverse agonism at SF1 nuclear receptor – cell-based, luminescence, high throughput, counter-screen for LRH-1 inverse agonist project (AID 651614; in the data active = inhibition above about 44%;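 also: cells cotransfected with StAR promoter reporter and SF1 expression vector; 0% = vehicle on cells with receptor and 100% = vehicle on cells lacking receptor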); conditions: cell-based SF1 luciferase reporter, at 3.6 µM, active compounds read high
Steroidogenic factor 1 (Homo sapiens), sequence (Q13285 whole entry, looked up, the tested form may be a part): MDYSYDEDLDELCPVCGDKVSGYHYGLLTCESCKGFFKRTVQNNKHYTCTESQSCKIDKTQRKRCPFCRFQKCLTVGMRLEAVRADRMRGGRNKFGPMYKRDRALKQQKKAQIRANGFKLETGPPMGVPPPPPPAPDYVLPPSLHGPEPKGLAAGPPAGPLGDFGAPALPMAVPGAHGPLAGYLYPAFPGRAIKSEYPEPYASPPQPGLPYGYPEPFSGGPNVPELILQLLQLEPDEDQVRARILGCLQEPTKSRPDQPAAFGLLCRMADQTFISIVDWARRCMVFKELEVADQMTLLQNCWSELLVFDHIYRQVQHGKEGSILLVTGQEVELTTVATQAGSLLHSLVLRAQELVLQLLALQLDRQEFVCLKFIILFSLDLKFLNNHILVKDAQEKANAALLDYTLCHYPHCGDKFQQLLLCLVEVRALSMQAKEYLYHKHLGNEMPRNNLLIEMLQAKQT

[8] = compounds suppressing VP16-driven luciferase signal – cell-based, luminescence, high throughput, counter-screen for LRH-1 inverse agonist project (AID 651615; in the data active = inhibition above about 33%); conditions: Gal4-VP16 luciferase reporter cells, at 3.6 µM, active compounds read high

Row | SMILES | inhibition [1] | inhibition [2] | inhibition [3] | inhibition [4] | inhibition [5] | inhibition [6] | inhibition [7] | inhibition [8]
1 | CC1(C)CC(N2CCCCC2)=CC(=[N+]2CCCCC2)C1 | 21.5% | 44.1% (active) | 14.8% | 39.7% (active) | 30.1% (active) | 80% (active) | 69.1% (active) | 67.3% (active)
2 | Cc1cccc2cc(-c3ccccc3)c(-c3ccccc3)c[n+]12 | 4.1% | 37% (active) | 5.14% | 40.4% (active) | 18.2% | 106% (active) | 63.2% (active) | 81.7% (active)
3 | CCC(C)N(CC(=O)Nc1cccc(C)c1C)C(=O)CCl (stereo unspecified) | 80% (active) | 67% (active) | 52% (active) | 71% (active) | 69.2% (active) | 84.8% (active) | 78.8% (active) | 77.9% (active)
4 | CC(C)(O)C#Cc1ccc([C@@H]2C[C@H]3CN(c4ccccc4)C(=O)[C@]34CCCN24)s1 | 42.9% | 41.9% (active) | 45.8% | 42.1% (active) | 61.3% (active) | 82% (active) | 28.3% | 88.8% (active)
5 | Cn1nccc1C(=O)N/N=C/c1c(O)ccc2ccccc12 | 73.9% (active) | 74.6% (active) | 72% (active) | 71% (active) | 82.4% (active) | 101% (active) | 86.2% (active) | 71.1% (active)
6 | CC1Cc2ccccc2N1c1ncnc(N)c1[N+](=O)[O-] (stereo unspecified) | 84.3% (active) | 68% (active) | 81.5% (active) | 65.6% (active) | 39.9% (active) | 63.6% (active) | 46.7% (active) | 82.4% (active)
7 | O=C(N/N=C/c1sc(N2CCOCC2)nc1-c1ccccc1)c1cccc(S(=O)(=O)N2CCOCC2)c1 | 38.1% | 46.1% (active) | 43.6% | 61.9% (active) | 69.9% (active) | 100% (active) | 85.7% (active) | 87.4% (active)
8 | Cc1ccc2nc(NC(=O)CSCC(=O)OCC(=O)c3ccccc3)sc2c1 | 46.5% (active) | 39% (active) | 7.46% | 30.5% (active) | 19.2% | 52.4% (active) | 39.6% | 32.6% (active)
9 | CCC1(O)C(=O)OCc2c1cc1n(c2=O)Cc2cc3c(N)cccc3nc2-1 (stereo unspecified) | 89.6% (active) | 77.9% (active) | 54.4% (active) | 71.3% (active) | 83.6% (active) | 104% (active) | 92.1% (active) | 79.6% (active)
10 | CN(C)CC1CCC/C(=C\c2ccc(OC(=O)c3ccc(Cl)cc3)cc2)C1=O (stereo unspecified) | 50.4% (active) | 60.2% (active) | 29.9% | 58.1% (active) | 70.8% (active) | 89.9% (active) | 76.4% (active) | 69.3% (active)
11 | COc1ccc(NC(=O)c2cc(-c3cc(C)cc(F)c3)n[nH]2)cc1OC | 23.5% | 44.4% (active) | 15.5% | 33.5% (active) | 39.5% (active) | 55.6% (active) | 59.6% (active) | 61.5% (active)
12 | COc1ccc2cc3cc(C(=O)Nc4cc(OC)c(OC)c(OC)c4)oc3nc2c1 | 37.1% | 33.5% (active) | 9.93% | 46.1% (active) | 71% (active) | 55.1% (active) | 74.7% (active) | 56.5% (active)
13 | CCCC(=O)NC(c1ccc(Cl)cc1)c1ccc2cccnc2c1O (stereo unspecified) | 31% | 28% | 15.5% | 40.2% (active) | 71.8% (active) | 83.3% (active) | 74.9% (active) | 74.8% (active)
14 | CC(C)CC(=NNC(=O)c1ccncc1)c1cc(Cl)ccc1O | 80.1% (active) | 72.5% (active) | 65.2% (active) | 78.7% (active) | 88.6% (active) | 101% (active) | 92.5% (active) | 85.7% (active)
15 | Nc1ncnc2c(C3OC(CO)C(O)C3O)c[nH]c12 (stereo unspecified) | 97.4% (active) | 96.5% (active) | 95.7% (active) | 96% (active) | 95.6% (active) | 111% (active) | 98.2% (active) | 97.7% (active)
16 | COc1ccc(-c2cn(-c3ccc(OC)cc3)c3[n+]2-c2ccccc2CC3)cc1 | 46.3% (active) | 55.9% (active) | 34.7% | 59.9% (active) | 40.8% (active) | 88.8% (active) | 82.3% (active) | 77.8% (active)
17 | CC1(C)CC(N2CCN(Cc3ccccc3)CC2)=CC(=[N+]2CCCCC2)C1 | 30.2% | 50.7% (active) | -6.45% | 40.7% (active) | 59.8% (active) | 88.3% (active) | 86.3% (active) | 74% (active)
